# According to PubChem BioAssay (EPA / NIEHS):
# Calls of active or inactive are those of the source. Rule for the calls: active = hit-call score of the fitted dose curve at least 0.9, where 1 is the maximum; inactive = score below 0.9.
# Biological target: Myc proto-oncogene protein (Homo sapiens) (UniProt P01106)
# Experiment: ATG_Myc_CIS: Attagene CIS-FACTORIAL HepG2 Assay for human Myelocytomatosis (Myc) Proto-Oncogene Transcription Factor (AID 2282990)
# Conditions: HepG2, Attagene cis-reporter transcription factor activity; actives raise or lower the signal
# Experimental: ATG_CIS is a cell-based, multiplexed-readout assay that uses HepG2, a human liver cell line, with measurements taken at 24 hours after chemical dosing in a 24-well plate.ATG_Myc_CIS is one of 52 assay component(s) measured or calculated from the ATG_CIS assay. It is designed to make measurements of mRNA induction, a form of inducible reporter, as detected with fluorescence intensity signals by Reverse transcription polymerase chain reaction (RT-PCR) and Capillary electrophoresis technology.Data from the assay component ATG_Myc_CIS was analyzed into 1 assay endpoint. This assay endpoint, ATG_Myc_CIS, was analyzed with bidirectional fitting relative to DMSO as the negative control and baseline of activity. Using a type of inducible reporter, measures of mRNA for gain or loss-of-signal activity can be used to understand the reporter gene at the transcription factor-level as they relate to the gene MYC. Furthermore, this assay endpoint can be referred to as a primary readout, because this assay has produced multiple assay endpoints where this one serves a reporter gene function. To generalize the intended target to other relatable targets, this assay endpoint is annotated to the dna binding intended target family, where the subfamily is basic helix-loop-helix leucine zipper.
# Human liver HepG2 cells are transiently transfected with multiple reporter transcription units (MRTUs) in 6-well plates using FuGene 6 reagent (Roche; 3 ml FuGene/1 mg DNA). The MRTU constructs are regulated by a cis-regulating element (promoter). […] A major difference between the CIS and TRANS system is that in CIS activities of endogenous TFs are measured, whereas the TRANS assay evaluates changes in activities of exogenous, chimeric NR-Gal4 proteins. […] At the end of 24 hour incubation, total RNA was isolated using TriZol reagent (Invitrogen). The isolated RNA is then reverse-transcribed using oligo(dT) primer and Mo-MLV reverse transcriptase (Invitrogen) with DNAse I (Ambion) treatment for 30 min. The one-tenth of the produced cDNA was amplified by PCR using Taq DNA polymerase (Invitrogen) and two reporter sequence-specific primers. The PCR products were fluorescently labeled by primer extension with 6-arboxyfluorescein (6-FAM) 5'-labeled reporter sequence-specific primer (2 min at 95 C, 20 s at 68 C and 10 min at 72 C) and these products were digested with 5U of HpaI (New England Biolabs) for 2h at 37 C. The fragments were purified using Qiaquick PCR columns (Qiagen), analyzed on an ABI 3130xL genetic analyzer (Applied Biosystems) with peak positions identified by using a set of X-rhodamine (ROX)-labeled MapMarker1000 molecular weight standards (BioVentures). The raw capillary electrophoresis data was processed using Attagraph software (Attagene).
# Chain of Myc proto-oncogene protein (Homo sapiens) (P01106 whole entry, looked up): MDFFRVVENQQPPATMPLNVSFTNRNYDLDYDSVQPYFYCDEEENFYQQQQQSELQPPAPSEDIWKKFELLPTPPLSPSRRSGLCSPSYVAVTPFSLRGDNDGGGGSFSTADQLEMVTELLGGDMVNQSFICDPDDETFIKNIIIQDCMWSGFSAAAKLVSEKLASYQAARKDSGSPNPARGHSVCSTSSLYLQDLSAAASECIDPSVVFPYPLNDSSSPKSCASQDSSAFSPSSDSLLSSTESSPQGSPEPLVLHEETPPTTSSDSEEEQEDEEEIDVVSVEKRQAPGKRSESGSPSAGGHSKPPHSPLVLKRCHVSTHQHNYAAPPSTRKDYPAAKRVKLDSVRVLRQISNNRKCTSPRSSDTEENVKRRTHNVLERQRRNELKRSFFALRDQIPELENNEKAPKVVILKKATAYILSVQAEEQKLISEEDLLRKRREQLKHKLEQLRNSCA
SMILES,outcome,AC50
COC(C)CCO (stereo not given),inactive,–
O=S(=O)(O)c1ccc(O)c2ncccc12,inactive,–
CCCCNC(=O)NS(=O)(=O)c1ccc(C)cc1,inactive,–
CC(C)(C)c1n[nH]c(=S)n(N)c1=O,inactive,–
O=C1CCCCCCCCCCCCCCO1,inactive,–
CN(C)CCOCCN(C)C,inactive,–
Fc1c(F)c(F)c(Br)c(F)c1F,inactive,–
CNC(=O)Oc1ccc2c(c1)[C@]1(C)CCN(C)[C@@H]1N2C,inactive,–
CCN(CC)c1ccc(C(=C2C=CC(=[N+](CC)CC)C=C2)c2ccc(S(=O)(=O)O)cc2S(=O)(=O)[O-])cc1,inactive,–
S=C(S)NCCNC(=S)S,inactive,–
CNCCCC12CCC(c3ccccc31)c1ccccc12,inactive,–
C=O,inactive,–
CCCCCCCCCCCCCC(=O)O,inactive,–
OCCN1CCNCC1,inactive,–
O=P(c1ccccc1)(c1ccccc1)c1ccccc1,inactive,–
CC(CN1c2ccccc2Sc2ccccc21)N(C)C (stereo not given),inactive,–
CC(=O)C(C)=O,inactive,–
Nc1cc(Cl)c(O)c(Cl)c1,–,100 µM (active)
C=CC(C)(CCC=C(C)C)OC=O (stereo not given),inactive,–
CCCCCCCCCCCCCCCC(=O)OC[C@H](O)[C@H]1OC(=O)C(O)=C1O,inactive,–

SMILES,outcome,AC50
Nc1ccc(S(N)(=O)=O)cc1,inactive,–
CC[Si](OC(C)=O)(OC(C)=O)OC(C)=O,inactive,–
Nc1nc2ccc([N+](=O)[O-])cc2s1,inactive,–
OCc1cccnc1,inactive,–
O=C(Nc1ccccc1)c1cc([N+](=O)[O-])ccc1Cl,inactive,–
C=C(C)C(=O)Nc1ccc(Cl)c(Cl)c1,inactive,–
COCCOCCOCCOCCOCCO,inactive,–
CCCCCOC(=O)CCC,inactive,–
COC(=O)Cc1cccc2ccccc12,inactive,–
O=C(O)c1ccc(C(=O)O)cc1,inactive,–
CCCC1CCC(=O)O1 (stereo not given),inactive,–
C=CC(=O)OCCOCCOCC,inactive,–
C=C[Si](OCC)(OCC)OCC,inactive,–
OCCOc1cccc(OCCO)c1,inactive,–
CCCC(=O)c1cc(O)c(O)cc1O,inactive,–
N#Cc1ccc(CC(=NNC(=O)Nc2ccc(OC(F)(F)F)cc2)c2cccc(C(F)(F)F)c2)cc1,inactive,–
CC(=O)OCC=Cc1ccccc1,inactive,–
Cc1cc(C2(c3cc(C)c(O)cc3C)OS(=O)(=O)c3ccccc32)c(C)cc1O,inactive,–
O=c1[nH]c(=O)n([C@H]2CCCO2)cc1F,inactive,–
C[C@]12CC[C@H]3[C@@H](CCC4=CC(=O)CC[C@@]43C)[C@@H]1CC[C@@H]2C(=O)CO,inactive,–
